Reference: PubChem BioAssay (EPA / NIEHS)
Inconclusive results are not listed. Some compounds were tested as several samples or in several runs, with calls that do not always agree. Activity calls are given as the source filed them. Rule for the calls: active = hit-call score of the fitted dose curve at least 0.9, where 1 is the maximum; inconclusive = response in the unintended direction; inactive = score below 0.9.

Molecular target: human Peroxisome Proliferator-activated Receptor alpha (PPARa), PPARA (gene 5465) (UniProt Q07869)
Assay: ATG_PPARa_TRANS: Attagene TRANS-FACTORIAL HepG2 Assay for human Peroxisome Proliferator-activated Receptor alpha (PPARa) (AID 2283001);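 for AC50: potency for gain of reporter signal over DMSO so agonist or activator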
Method: ATG_TRANS is a cell-based, multiplexed-readout assay that uses HepG2, a human liver cell line, with measurements taken at 24 hours after chemical dosing in a 24-well plate.ATG_PPARa_TRANS is one of 30 assay component(s) measured or calculated from the ATG_TRANS assay. It is designed to make measurements of mRNA induction, a form of inducible reporter, as detected with fluorescence intensity signals by Reverse transcription polymerase chain reaction (RT-PCR) and Capillary electrophoresis technology.Data from the assay component ATG_PPARa_TRANS was analyzed into 1 assay endpoint. This assay endpoint, ATG_PPARa_TRANS, was analyzed in the positive analysis fitting direction relative to DMSO as the negative control and baseline of activity. Using a type of inducible reporter, measures of mRNA for gain-of-signal activity can be used to understand the reporter gene at the transcription factor-level as they relate to the gene PPARA. Furthermore, this assay endpoint can be referred to as a primary readout, because this assay has produced multiple assay endpoints where this one serves a reporter gene function. To generalize the intended target to other relatable targets, this assay endpoint is annotated to the nuclear receptor intended target family, where the subfamily is non-steroidal.
Human liver HepG2 cells are transiently transfected with multiple reporter transcription units (MRTUs) in 6-well plates using FuGene 6 reagent (Roche; 3 ml FuGene/1 mg DNA). The MRTU constructs are regulated by a cis-regulating element (promoter). […] A major difference between the CIS and TRANS system is that in CIS activities of endogenous TFs are measured, whereas the TRANS assay evaluates changes in activities of exogenous, chimeric NR-Gal4 proteins. […] At the end of 24 hour incubation, total RNA was isolated using TriZol reagent (Invitrogen). The isolated RNA is then reverse-transcribed using oligo(dT) primer and Mo-MLV reverse transcriptase (Invitrogen) with DNAse I (Ambion) treatment for 30 min. The one-tenth of the produced cDNA was amplified by PCR using Taq DNA polymerase (Invitrogen) and two reporter sequence-specific primers. The PCR products were fluorescently labeled by primer extension with 6-arboxyfluorescein (6-FAM) 5'-labeled reporter sequence-specific primer (2 min at 95 C, 20 s at 68 C and 10 min at 72 C) and these products were digested with 5U of HpaI (New England Biolabs) for 2h at 37 C. The fragments were purified using Qiaquick PCR columns (Qiagen), analyzed on an ABI 3130xL genetic analyzer (Applied Biosystems) with peak positions identified by using a set of X-rhodamine (ROX)-labeled MapMarker1000 molecular weight standards (BioVentures). The raw capillary electrophoresis data was processed using Attagraph software (Attagene).

Chain of human Peroxisome Proliferator-activated Receptor alpha (PPARa), PPARA (gene 5465) (Q07869 whole entry, looked up): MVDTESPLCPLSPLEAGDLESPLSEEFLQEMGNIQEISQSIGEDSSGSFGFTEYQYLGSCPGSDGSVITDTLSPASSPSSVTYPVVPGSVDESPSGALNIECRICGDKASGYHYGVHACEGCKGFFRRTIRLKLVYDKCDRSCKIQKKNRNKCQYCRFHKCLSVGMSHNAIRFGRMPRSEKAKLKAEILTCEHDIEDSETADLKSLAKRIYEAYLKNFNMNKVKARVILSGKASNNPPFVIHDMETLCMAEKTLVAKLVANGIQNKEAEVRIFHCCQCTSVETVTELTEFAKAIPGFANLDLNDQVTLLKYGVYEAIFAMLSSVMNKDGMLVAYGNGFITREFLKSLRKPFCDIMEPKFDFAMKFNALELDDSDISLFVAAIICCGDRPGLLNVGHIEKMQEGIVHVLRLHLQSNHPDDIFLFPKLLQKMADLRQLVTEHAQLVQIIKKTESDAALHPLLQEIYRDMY

Row | SMILES | outcome | AC50
1 | O=S(=O)(O)C(F)(F)C(F)(F)C(F)(F)C(F)(F)C(F)(F)C(F)(F)C(F)(F)C(F)(F)C(F)(F)C(F)(F)F | inactive | 
2 | OCC(F)(F)C(F)(F)C(F)(F)C(F)(F)C(F)(F)C(F)(F)C(F)(F)C(F)(F)C(F)(F)C(F)(F)C(F)(F)F | inactive | 
3 | CC(C)c1c(C(=O)Nc2ccccc2)c(-c2ccccc2)c(-c2ccc(F)cc2)n1CC[C@@H](O)C[C@@H](O)CC(=O)O | inactive | 
4 | CS(=O)(=O)c1ccc([C@@H](CC2CCCC2)C(=O)Nc2cnccn2)cc1Cl | inactive | 
5 | CNNCc1ccc(C(=O)NC(C)C)cc1 | inactive | 
6 | CCCCCC(C)OC(=O)COc1ccc(Cl)c2cccnc12 (stereo not given) | inactive | 
7 | O=C(OC(=O)C(F)(F)C(F)(F)F)C(F)(F)C(F)(F)F | inactive | 
8 | O=S(=O)(O)c1ccccc1 | inactive | 
9 | CCCCCCCCCCCCCCCCCC[N+](C)(C)Cc1ccccc1 | inactive | 
10 | Oc1ccc(Cc2ccccc2O)cc1 | inactive | 
11 | NC(C(F)(F)F)C(F)(F)F | inactive | 
12 | c1ccc2c(c1)CCC2 | inactive | 
13 | COCN(COC)c1nc(N(COC)COC)nc(N(COC)COC)n1 | inactive | 
14 | O=CC(F)(F)C(F)(F)C(F)(F)C(F)F | inactive | 
15 | NNc1nc(-c2ccc([N+](=O)[O-])cc2)cs1 | inactive | 
16 | O=C1C=CC(=O)N1c1cccc(N2C(=O)C=CC2=O)c1 | inactive | 
17 | C=CC(F)(F)C(F)(F)C(F)(F)C(F)(F)F | inactive | 
18 | C[C@]12CC[C@@H]3c4ccc(O)cc4CC[C@H]3[C@@H]1C[C@@H](O)[C@@H]2O | inactive | 
19 | Cc1ccc2ccc3ccc(C)cc3c2c1 | inactive | 

Row | SMILES | outcome | AC50
20 | CC(C)(C)c1ccc(O)c(O)c1 |  | 31.7 µM (active) [middle of 5 runs]
21 | Cc1cc(Cc2cc(C)cc(C(C)(C)C)c2O)c(O)c(C(C)(C)C)c1 | inactive | 
22 | O=S(=O)(O)c1ccc2cc(O)ccc2c1 | inactive | 
23 | CCC(=O)O | inactive | 
24 | FC(F)(F)C1(F)C(F)(F)C(F)(F)C(F)(F)C1(F)F | inactive | 
25 | NC(=NCCCCCCN=C(N)/N=C(\N)Nc1ccc(Cl)cc1)/N=C(\N)Nc1ccc(Cl)cc1 | inactive | 
26 | C=COC(=O)C(C)(C)CCCCCC | inactive | 
27 | Cc1cccc2c1ccc1ccccc12 | inactive | 
28 | O=C(O)C(F)(F)OC(F)(F)C(F)(F)OC(F)(F)C(F)(F)OC(F)(F)C(F)(F)C(F)(F)C(F)(F)F | inactive | 24 µM (active)
29 | Oc1c(Cl)cc(Cl)cc1Sc1cc(Cl)cc(Cl)c1O |  | 11.1 µM (active)
30 | CCOC=C(C(=O)OCC)C(=O)OCC | inactive | 
31 | O=C1c2ccc(O)c(O)c2C(=O)c2c(O)ccc(O)c21 | inactive | 
32 | COc1cc(OC)nc(NC(=O)NS(=O)(=O)Nc2ccccc2C(=O)N(C)C)n1 | inactive | 
33 | FCOC(C(F)(F)F)C(F)(F)F | inactive | 
34 | CCCCCCCCCCCCOC(=O)c1cc(O)c(O)c(O)c1 |  | 43.9 µM (active)
35 | NNC(=O)CCCCC(=O)NN | inactive | 
36 | CC1=CC(=O)c2ccccc2C1=O | inactive | 
37 | c1cc2cccc3c4cccc5cccc(c(c1)c23)c54 | inactive | 
38 | CCCCCCCCCCCC[N+](C)(C)Cc1ccccc1 | inactive | 68.2 µM (active)
